Only some compounds are listed: those with a hit (about 3.7% of all), similar ones and a draw of the others.
PTHR1 ag: qHTS for PTHR1 Agonists: Primary Screen; HEK293 GP2 PTHR1 cells, GloSensor cAMP luminescence, 1 h; Potency, µM (series often up to 115 µM), for the others: at the highest dose activation, usual class: activators; hit rate 0.075% among 410,000; AID 743266, 2014; further: potency means the concentration at half of the fitted maximal effect; nearly all actives have a fitted effect of over 55% in size
Target sequence (Q03431 whole entry, looked up): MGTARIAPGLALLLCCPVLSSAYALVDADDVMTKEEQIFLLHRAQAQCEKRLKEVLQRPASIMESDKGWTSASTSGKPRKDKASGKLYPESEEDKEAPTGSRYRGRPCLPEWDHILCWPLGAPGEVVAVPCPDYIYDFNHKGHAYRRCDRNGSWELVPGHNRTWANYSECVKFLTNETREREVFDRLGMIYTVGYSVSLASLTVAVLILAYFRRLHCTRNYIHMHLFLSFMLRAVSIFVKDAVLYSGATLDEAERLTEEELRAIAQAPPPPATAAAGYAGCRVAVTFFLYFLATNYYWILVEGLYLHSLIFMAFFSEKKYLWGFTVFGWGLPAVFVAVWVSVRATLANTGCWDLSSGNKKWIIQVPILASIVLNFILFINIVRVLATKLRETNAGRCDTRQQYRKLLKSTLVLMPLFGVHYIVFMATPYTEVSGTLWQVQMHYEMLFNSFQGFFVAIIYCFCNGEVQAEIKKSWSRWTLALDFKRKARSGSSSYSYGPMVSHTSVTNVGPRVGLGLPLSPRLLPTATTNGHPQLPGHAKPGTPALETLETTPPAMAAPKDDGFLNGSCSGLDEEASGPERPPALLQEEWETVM
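HEK-293-derived GP2 cells expressing PTHR1 and a GloSensor cAMP reporter, 3,000/well, plated overnight, given luciferin plus IBMX (each 0.5 mM as added) for 1 h at 37 °C, then compound for 1 h at 37 °C. Luminescence was read after 15 min at room temperature.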
D3 antag: qHTS of D3 Dopamine Receptor Antagonist: qHTS | D3R cells, DiscoveRx beta-arrestin luminescence, antagonist mode; active compounds read low | max response, negative = inhibition, % | hit rate 2.5% among 360,000; in the data active means max response below about -50%; inconclusive means no clear call, values can overlap the other calls; further: on the % scale 0 is the no-effect control and ±100 the full control effect
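Cells plated overnight at 1500 cells/well, then exposed to library compounds with dopamine controls for 90 minutes at 37 degrees C. DiscoveRx reagent added for 30–60 minutes at room temperature; luminescence read, quantitative HTS format.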
B2AR arrestin: qHTS assay of beta-arrestin-biased ligands of beta2-adrenergic receptor. Beta-2 adrenergic receptor (Homo sapiens), P07550. beta-arrestin recruitment to beta2AR, cell-based reporter. Potency, µM (doses to about 46.1 µM), without a hit: top-dose activation, hits mostly activators. hit rate 0.02% among 330,000;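 further: potency means the concentration at half of the fitted maximal effect; 0% = DMSO controls and full agonism = EC100 isoproterenol or metaproterenol; nearly all actives have a fitted effect of over 65% in size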
RGS4 inhibitor: Inhibitors of Regulator of G Protein Signaling (RGS) 4: qHTS | hit rate 0.039% among 390,000 | AID 504845, 2011 | Transcreener GDP fluorescence polarization, RGS4-accelerated GTP hydrolysis | Regulator of G-protein signaling 4 (Homo sapiens), P49798 | Potency, µM (titrated, usually from 114 µM), for inactives: at the top dose activity change, negative = inhibition, actives largely listed as inhibitors; further: potency means the concentration at half of the fitted maximal effect; on the % scale 0 is the no-effect control and ±100 the full control effect; nearly all actives have a fitted effect of over 75% in size
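MLSMR compounds (23 nl, pin-transferred) preincubated 10 min at room temperature with a 500nM (2x) first reagent, then RGS4 at 900nM (2x) plus Transcreener GDP mix added; fluorescence polarization (620/688 nm) read before and after 90 min at 30 °C.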
BRCA1 expr act: qHTS Assay to Identify Small Molecule Activators of BRCA1 Expression; Potency, µM (top dose mostly 46.1 µM), inactives show top-dose activation, actives largely listed as activators; hit rate 1.1% among 380,000; MCF7-BRCA1-FFLuc reporter, luminescence, 48 h; response scale: scaled: vehicle 0%, 10 µM genistein 100%; further: potency means the concentration at half of the fitted maximal effect; nearly all actives have a fitted effect of over 80% in size
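Using MCF7 cells harboring a BRCA1 firefly luciferase reporter, plated 2 h before compound pinning, the screen measured luminescence after 48 h incubation. Responses were normalized to DMSO and 10 microM genistein, then fitted for concentration-effect.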
D3 ag: qHTS of D3 Dopamine Receptor Agonist: qHTS; D3R DiscoveRx beta-arrestin cells, luminescence, 90 min; max activation, %; hit rate 0.58% among 410,000; in the data active means max activation above about 30%; further: 0% is about no effect
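Agonist-mode cell screen: cells plated at 1500/well and incubated overnight at 37 °C, then exposed to library compounds for 90 min at 37 °C. Detection reagent was added for 30–60 min at room temperature, and luminescence was read.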
The depositor's hits bear a star; [ ] = remark or other dose. Unless noted, the call rests on the fitted dose curve; in most records, active means well fitted curve in the direction sought with a large enough effect; inconclusive means small, poorly fitted or top-dose-only effect, or another doubt; inactive means no such curve, though single readings can be large; an effect the other way counts as inactive or inconclusive.

What do the screens show for `CNC(=O)c1cc2c(s1)CCCCCC2`?
PTHR1 ag: -26.6%; D3 antag: -8.9; B2AR arrestin: -1.6%; RGS4 inhibitor: -21.4%; BRCA1 expr act: -3.0%; D3 ag: -2.6

What do the screens show for `CCC(=NN=C(CC)c1ccccc1O)c1ccccc1O`?
PTHR1 ag: -16.6%; D3 antag: 27.3; RGS4 inhibitor: -0.3%; BRCA1 expr act: -40.2%; D3 ag: 44.9*

How did NC(=O)N/N=C/c1ccccc1OC(=O)c1cc2ccccc2oc1=O do in these assays?
PTHR1 ag: inactive; D3 antag: -57.2*; B2AR arrestin: 0.3%; RGS4 inhibitor: 15.2%; BRCA1 expr act: -4.4%; D3 ag: -5.7

What do the screens show for `CC1(Oc2cnc(Cl)c3ccccc23)CCN(Cc2ccc(OC(F)(F)F)cc2)C1` (stereo unspecified)?
PTHR1 ag: -2.5%; D3 antag: 2.0; BRCA1 expr act: 18.1%; D3 ag: -6.8

How did Cc1ccccc1NC(=S)N(CCN1CCCCCC1)Cc1cccs1 do in these assays?
PTHR1 ag: -16.5%; D3 antag: inconclusive; B2AR arrestin: 3.0%; RGS4 inhibitor: -28.8%; BRCA1 expr act: -12.5%; D3 ag: -21.6

How did Cc1ccccc1NC(=O)c1sc2nc3c(cc2c1N)CCCC3 do in these assays?
PTHR1 ag: -82.0%; RGS4 inhibitor: -10.7%; D3 ag: -4.5

Results for CCCCCCSc1cc(-c2nc3cnccn3c2NCc2ccccc2)ccc1OC ?
PTHR1 ag: -7.4%; D3 antag: 130.8; B2AR arrestin: 2.6%; RGS4 inhibitor: -24.5%; BRCA1 expr act: 0.0%; D3 ag: 51.5*

What do the screens show for `COc1ccccc1NC(=S)N(CCN1CCCCCC1)Cc1cccs1`?
PTHR1 ag: -16.6%; D3 antag: -57.7*; B2AR arrestin: -0.3%; RGS4 inhibitor: 7.3%; BRCA1 expr act: 1.4%; D3 ag: -21.9

How did Cc1cc(C)n(-c2ncccc2[N+](=O)[O-])n1 do in these assays?
PTHR1 ag: -6.0%; D3 antag: 15.3; B2AR arrestin: -0.8%; RGS4 inhibitor: -16.5%; BRCA1 expr act: -13.5%; D3 ag: 4.5

Results for CCc1cccc(C)c1NC(=O)CCCn1c(C)c2cnn(-c3ccccc3)c(=O)c2c1C ?
PTHR1 ag: -41.5%; RGS4 inhibitor: 3.5%; D3 ag: 10.7

What do the screens show for `COc1ccc(-n2nnnc2C2c3ccccc3C(=O)N2C2CCN(Cc3ccccc3)CC2)cc1` (stereo unspecified)?
PTHR1 ag: inactive; D3 antag: inconclusive; BRCA1 expr act: -8.7%; D3 ag: -10.4

What do the screens show for `CCC[N+](C)(C)c1ccc(/C=C/c2ccnc3ccccc23)cc1`?
BRCA1 expr act: -53.5%

Results for CC(=O)Nc1ccc(Nc2nc3ccccc3nc2NS(=O)(=O)c2ccc(Cl)c([N+](=O)[O-])c2)cc1 ?
PTHR1 ag: -45.7%; D3 antag: -91.0*; RGS4 inhibitor: -31.0%; BRCA1 expr act: -33.0%; D3 ag: 3.4

Results for c1ccc(N2CCN(Cc3cn4cccnc4n3)CC2)cc1 ?
PTHR1 ag: inactive; D3 antag: -59.0*; B2AR arrestin: 0.4%; RGS4 inhibitor: -6.4%; BRCA1 expr act: 15.9%; D3 ag: 5.6

From PubChem
